Several values for one entry are separate records, joined by “and”; a condition that tells them apart may be missing. Identical values can stand only once. The campaign covered roughly 5,500 compounds. About 2,000 (36%) were called active. About 18% were inconclusive and are not listed. Rule as the data show it: active = normalized growth mostly below about 0.91 (no sharp cut-off); inconclusive = no clear call, values can overlap the other calls; inactive = mostly above about 0.92. This is one part of the list.
Test: chemical genetic growth profiling, strain panel (AID 1159580);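 also: tested at 20 µM; growth read once vehicle control cultures reached saturation at 30 °C; 1 = growth at the plate median or of vehicle wells; lower values mean less growth of the strain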
Conditions: S. cerevisiae deletion strains, growth OD

Measured: normalized growth

COc1cc([C@@H]2c3cc4c(cc3[C@H](O)[C@H]3COC(=O)[C@H]23)OCO4)cc(OC)c1OC
inactive: locus YAL013W, strain DEP1, hits give low values 1.01 | locus YAL021C, strain ccr4, hits give low values 1 | locus YAL026C, strain drs2, hits give low values 1.03 | locus YAL030W, strain snc1, hits give low values 1.01 | locus YBL061C, strain skt5, hits give low values 1.01 | locus YBR009C, strain hhf1, hits give low values 1.04 | locus YBR021W, strain FUR4, hits give low values 1.01 | locus YBR023C, strain chs3, hits give low values 1.01 | locus YBR171W, strain sec66, hits give low values 1.01 | locus YBR229C, strain ROT2, hits give low values 1.01 | locus YBR231C, strain swc5, hits give low values 1.01 | locus YBR279W, strain paf1, hits give low values 1.02 | locus YCL011C, strain gbp2, hits give low values 1.01 | locus YCL016C, strain dcc1, hits give low values 0.996 | locus YCL029C, strain bik1, hits give low values 1.03 | locus YCL061C, strain MRC1, hits give low values 1.02 | locus YCL069W, strain vba3, hits give low values 1.01 | locus YCR088W, strain abp1, hits give low values 1.01 | locus YDL005C, strain med2, hits give low values 1.01 | locus YDL035C, strain GPR1, hits give low values 1.01 | locus YDL040C, strain nat1, hits give low values 1 | locus YDL074C, strain BRE1, hits give low values 1.05 | locus YDL101C, strain DUN1, hits give low values 1.02 | locus YDL134C, strain PPH21, hits give low values 1.02 | locus YDL185W, strain tfp1, hits give low values 1.01 | locus YDL192W, strain arf1, hits give low values 1.01 | locus YDR001C, strain nth1, hits give low values 1 | locus YDR069C, strain doa4, hits give low values 1 | locus YDR101C, strain arx1, hits give low values 1.01 | locus YDR137W, strain rgp1, hits give low values 1.03 | locus YDR150W, strain NUM1, hits give low values 1.01 | locus YDR159W, strain sac3, hits give low values 0.987 | locus YDR162C, strain NBP2, hits give low values 1.01 | locus YDR195W, strain ref2 0.971 | locus YDR297W, strain sur2, hits give low values 1.01 | locus YDR318W, strain mcm21, hits give low values 1.03 | locus YDR334W, strain swr1, hits give low values 1.02 | locus YDR335W, strain msn5, hits give low values 1.01 | locus YDR388W, hits give low values 1.01 | locus YDR392W, strain spt3, hits give low values 0.926 | locus YDR502C, strain sam2, hits give low values 1 | locus YEL003W, strain gim4, hits give low values 1.01 | locus YEL037C, strain rad23, hits give low values 1.02 | locus YEL061C, strain CIN8 (second series), hits give low values 1.01 | locus YEL061C, strain CIN8, hits give low values 1 | locus YER015W, strain faa2, hits give low values 1.02 | locus YER016W, strain bim1, hits give low values 1 | locus YER110C, hits give low values 1.01 | locus YER111C, strain swi4, hits give low values 1.01 | locus YER155C, strain BEM2 (second series), hits give low values 0.998 | locus YER155C, strain BEM2, hits give low values 1.01 | locus YER167W, strain BCK2, hits give low values 1.01 | locus YFR010W, strain ubp6, hits give low values 1.02 | locus YGL078C, strain dbp3, hits give low values 1 | locus YGL086W, strain mad1, hits give low values 1 | locus YGL167C, strain pmr1, hits give low values 1.01 | locus YGL173C, strain kem1, hits give low values 1.04 | locus YGL227W, strain vid30, hits give low values 1.01 | locus YGL240W, strain doc1, hits give low values 1 | locus YGL248W, strain PDE1, hits give low values 1.01 | locus YGL253W, strain hxk2, hits give low values 0.982 | locus YGR078C, strain PAC10, hits give low values 1.03 | locus YGR135W, strain pre9, hits give low values 1.01 | locus YGR229C, strain SMI1, hits give low values 1.03 | locus YGR252W, strain gcn5, hits give low values 0.988 | locus YHR013C, strain ard1, hits give low values 1 | locus YHR027C, strain rpn1, hits give low values 1.01 | locus YHR030C, strain SLT2, hits give low values 1.01 and 0.951 | locus YHR079C, strain IRE1 (second series), hits give low values 1.02 | locus YHR079C, strain IRE1, hits give low values 0.952 | locus YHR094C, strain hxt1, hits give low values 1.01 | locus YHR129C, strain ARP1, hits give low values 1.01 | locus YHR142W, strain chs7, hits give low values 0.992 | locus YHR200W, strain rpn10, hits give low values 1.01 | locus YIL066C, strain RNR3, hits give low values 1.02 | locus YIL073C, strain SPO22, hits give low values 1.02 | locus YIL125W, strain kgd1, hits give low values 1.01 | locus YIR030C, strain dcg1, hits give low values 1.01 | locus YJL092W, strain hpr5, hits give low values 1.02 | locus YJL095W, strain BCK1 (second series), hits give low values 1.01 | locus YJL095W, strain BCK1, hits give low values 1.04 and 0.961 | locus YJL115W, strain asf1, hits give low values 1.01 | locus YJL129C, strain trk1, hits give low values 1.02 | locus YJL134W, strain LCB3, hits give low values 1.01 | locus YJL154C, strain vps35, hits give low values 0.999 | locus YJL164C, strain tpk1, hits give low values 1.02 | locus YJL166W, strain qcr8, hits give low values 1 | locus YJL168C, strain set2, hits give low values 1.01 | locus YJL187C, strain SWE1 (second series), hits give low values 1.04 | locus YJL187C, strain SWE1, hits give low values 1.02 | locus YJR043C, strain POL32, hits give low values 1.04 | locus YJR066W, strain TOR1, hits give low values 0.927
